Source: PubChem BioAssay (Tox21)
Records with an inconclusive call do not appear. The source made the active and inactive calls. Unless noted, calls follow the shape of the dose curve; as a rule, active = well fitted curve in the direction sought with a large enough effect in the repeat runs; inconclusive = weak or mixed curves; inactive = no such curve, though single readings can be large; an effect the other way counts as inactive or inconclusive.

Tests used:
[1] = qHTS assay to identify small molecule antagonists of the estrogen related receptor (ERR) signaling pathway from Tox21 library - cell viability counter screen (AID 1224834); also: nearly all actives have a fitted effect of over 30% in size
Outline: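 Seeded ERR cells were rested 6 h at 37 C/5% CO2 before compounds, positive and negative controls or DMSO were added. Incubation continued for 17.5 h, and viability was then quantified by CellTiter-Fluor fluorescence.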

[2] = molecular target: Luciferin 4-monooxygenase (Photinus pyralis) (UniProt P08659); assay: qHTS assay to identify small molecule inhibitors of firefly luciferase (AID 1224835); also: series mostly up to about 120 µM; nearly all actives have a fitted effect of over 25% in size
Outline: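 Inhibition of purified Photinus luciferase is measured by luminescence. Substrate levels (D-luciferin, ATP) sit at their KM values. Each compound is tested in a concentration series.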

[3] = qHTS assay to identify small molecule agonists of the constitutive androstane receptor (CAR) signaling pathway - cell viability counter screen (AID 1224836); also: series mostly up to about 92 µM; nearly all actives have a fitted effect of over 45% in size
Outline: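 Compound titrations (15 concentrations) went onto HepG2-CYP2B6-hCAR cells 4 h after seeding, alongside PK11195 at a final 0.75 uM; a 23 h, 37 C/5% CO2 incubation preceded CellTiter-Fluor viability measurement.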

[4] = qHTS assay to identify small molecule antagonists of the constitutive androstane receptor (CAR) signaling pathway - cell viability counter screen (AID 1224837); also: series mostly up to about 92 µM; nearly all actives have a fitted effect of over 45% in size
Outline: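 To flag cytotoxic false antagonists, HepG2 hCAR/CYP2B6-2.2kb cells were treated 23 hr with 15-concentration compound series and 50 nM CITCO at 37 C/5% CO2; CellTiter-Fluor fluorescence was the measured end point.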

[5] = qHTS assay to identify small molecule antagonists of the estrogen related receptor signaling pathway with the pleiotropic PPARgamma coactivator (PGC) from Tox21 10K library - cell viability counter screen (AID 1224840; active = well fitted cell-killing curve with a large enough effect in the repeat runs, not every such curve was filed as active; also: nearly all actives have a fitted effect of over 40% in size)
Outline: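 Seeded PGC/ERR cells (2,000/well, 6 h, 37 C/5% CO2) get compound by pin tool; 17.5 h incubation at 37 C; CellTiter-Fluor added, 30 min, fluorescence measured.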

[6] = qHTS assay to identify small molecule agonists of the hypoxia (HIF-1) signaling pathway - cell viability counter screen (AID 1224844; calls by dose curve; also: nearly all actives have a fitted effect of over 50% in size)
Outline: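 HRE-bla ME-180; 0.5% dFBS; cpd 17 h, 37C, 5% CO2; CellTiter-Glo lum., 30 min RT, post-FRET read, same wells.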

[7] = qHTS assay to identify small molecule agonists of H2AX (AID 1224845; active = well fitted activation curve with a large enough effect in the signal ratio in the repeat runs, not every such curve was filed as active; the % refers to the signal ratio)
Outline: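 Phospho-H2AX Ser139 measured by HTRF (ex 320 nm; em 665 and 620 nm) after 24 hr antibody incubation. Compounds, 15 concentrations, 0.76% DMSO, were applied to CHO-K1 cells for 3hr at 37C before lysis.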

[8] = qHTS assay to identify small molecule agonists of the hypoxia (HIF-1) signaling pathway (AID 1224846; active = well fitted activation curve with a large enough effect in the signal ratio in the repeat runs, not every such curve was filed as active; the % refers to the signal ratio)
Outline: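 Reporter induction in HRE-bla ME-180 cells is taken as agonism: cells sit 5 hrs after plating, receive compounds or DMSO only, incubate 17 hrs at 37C under 5% CO2, and are loaded with CCF4-AM for beta-lactamase FRET measurement.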

[9] = qHTS assay to identify small molecule agonists of H2AX - cell viability counter screen (AID 1224847; calls by dose curve; also: top concentration of the series differs between compounds; nearly all actives have a fitted effect of over 30% in size)
Outline: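 Read-out: CellTiter-Glo luminescence, 30 min RT. Cells: wild-type CHO-K1, 1000/well, 10% FBS, plated overnight at 37C. Treatment: 15 concentrations, 3 hr, 37C, 0.76% DMSO.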

[10] = qHTS RealTime-Glo MT Cell Viability Assay in HepG2 cells - 24 hour (AID 1224867); also: nearly all actives have a fitted effect of over 50% in size
Outline: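 qHTS, HepG2, 600 cells/well, RealTime-Glo (NanoLuc + prosubstrate) added with cells; 5 h preincubation; DMSO compound addition; 37 C; luminescence at 0/8/16/24/32/40 h.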

[11] = qHTS RealTime-Glo MT Cell Viability Assay in HEK293 cells - 32 hour (AID 1224868); also: top concentration of the series differs between compounds; nearly all actives have a fitted effect of over 50% in size
Outline: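 Assay medium contained NanoLuc luciferase plus cell-permeant prosubstrate, added with HEK293 cells at 600 cells/well. After 5 h at 37 C/5% CO2 compounds were added; plates stayed at 37 C for 40 h with serial luminescence reads.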

[12] = A CellTox Green Cytotoxicity Assay to monitor cytotoxicity in HEK293 cells - 0 hour (AID 1224869); also: nearly all actives have a fitted effect of over 50% in size
Outline: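 Tox21 screen in HEK293: membrane-impermeant cyanine dye fluoresces on binding dead-cell DNA; compound pinned 5 h post-seeding, plates held at 37 C, signal read repeatedly through 40 h.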

[13] = qHTS RealTime-Glo MT Cell Viability Assay in HepG2 cells - 40 hour (AID 1224870); also: nearly all actives have a fitted effect of over 50% in size
Outline: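 Real-time viability: cells seeded at 600 per well together with NanoLuc and cell-permeant prosubstrate, compounds added after 5 h incubation. Luminescence tracked at 0, 8, 16, 24, 32 and 40 h of exposure.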

[14] = molecular target: Thyrotropin receptor (Homo sapiens) (UniProt P16473); assay: qHTS assay to identify small molecule agonists of the thyroid stimulating hormone receptor (TSHR) signaling pathway (AID 1224843; calls by dose curve; also: nearly all actives have a fitted effect of over 45% in size)
Outline: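 Agonist activity read as cAMP rise via d2/cryptate HTRF competition, 1 h room-temperature detection, in HEK293 cells expressing TSHR. Fifteen-point titrations, each run in triplicate, with a 30 min room-temperature incubation beforehand.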

[15] = qHTS assay to identify small molecule antagonists of the estrogen related receptor signaling pathway with the pleiotropic PPARgamma coactivator (PGC) from Tox21 10K library (AID 1224841; call rule not given here)
Outline: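 Test chemicals dissolved in DMSO were applied to pre-incubated (6 h) PGC/ERR cells at 2,000 cells/well for an 18 h, 37 C treatment; reporter luminescence was then read using One-Glo.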

[16] = qHTS assay to identify small molecule agonists of the estrogen related receptor signaling pathway with the pleiotropic PPARgamma coactivator (PGC) from Tox21 10K library (AID 1224842); also: nearly all actives have a fitted effect of over 15% in size
Outline: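 Luminescence from One-Glo (30 min, room temperature) measured after PGC/ERR cells had 18 h at 37 C with pinned compound (23 nL in DMSO). Cells had been seeded at 2,000 per well and pre-incubated 6 h.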

[17] = qHTS assay to identify small molecule antagonists of the estrogen related receptor (ERR) signaling pathway from Tox21 library (AID 1224848); also: nearly all actives have a fitted effect of over 50% in size
Outline: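 Luciferase luminescence (ONE-Glo, 30 min room temperature) was the read-out. Cells of the NTP-supplied ERR line, 2,000 per well, were given 6 h at 37 C before compound addition in DMSO and 18 h exposure at 37 C.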

[18] = molecular target: Nuclear receptor subfamily 1 group I member 3 (Homo sapiens) (UniProt Q14994); assay: qHTS assay to identify small molecule antagonists of the constitutive androstane receptor (CAR) signaling pathway (AID 1224838);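 also: HepG2 cells stably expressing hCAR with CYP2B6 luciferase reporter stimulated by CITCO; nearly all actives have a fitted effect of over 40% in size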
Outline: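 Human hepatoma HepG2 cells expressing hCAR and a CYP2B6 promoter (2.2 kb) luciferase construct; compound titration (15 points) with 50 nM CITCO final, 24 h at 37 C/5% CO2; luminescence via ONE-Glo after 30 min at room temperature.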

[19] = molecular target: Nuclear receptor subfamily 1 group I member 3 (Homo sapiens) (UniProt Q14994); assay: qHTS assay to identify small molecule agonists of the constitutive androstane receptor (CAR) signaling pathway (AID 1224839);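 also: HepG2 cells stably carrying human CAR and a CYP2B6 luciferase reporter; series mostly up to about 92 µM; nearly all actives have a fitted effect of over 15% in size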
Outline: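 In this screen, CAR-driven CYP2B6 promoter activity is measured by luminescence in HepG2-CYP2B6-hCAR cells after 24 h with test compounds and 0.75 uM PK11195 (final concentration).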

Measured: Potency

Nuclear receptor subfamily 1 group I member 3 (Homo sapiens), sequence (Q14994 whole entry, looked up): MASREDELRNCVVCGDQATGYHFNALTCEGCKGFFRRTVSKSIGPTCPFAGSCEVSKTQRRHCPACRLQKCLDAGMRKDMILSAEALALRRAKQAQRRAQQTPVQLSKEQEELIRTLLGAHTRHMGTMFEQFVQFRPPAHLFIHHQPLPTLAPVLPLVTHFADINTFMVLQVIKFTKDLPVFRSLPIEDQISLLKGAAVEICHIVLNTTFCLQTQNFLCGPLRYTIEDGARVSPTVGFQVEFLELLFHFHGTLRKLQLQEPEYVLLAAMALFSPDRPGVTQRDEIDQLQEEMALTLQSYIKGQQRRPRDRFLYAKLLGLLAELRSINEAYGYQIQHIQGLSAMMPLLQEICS
Thyrotropin receptor (Homo sapiens), sequence (P16473 whole entry, looked up): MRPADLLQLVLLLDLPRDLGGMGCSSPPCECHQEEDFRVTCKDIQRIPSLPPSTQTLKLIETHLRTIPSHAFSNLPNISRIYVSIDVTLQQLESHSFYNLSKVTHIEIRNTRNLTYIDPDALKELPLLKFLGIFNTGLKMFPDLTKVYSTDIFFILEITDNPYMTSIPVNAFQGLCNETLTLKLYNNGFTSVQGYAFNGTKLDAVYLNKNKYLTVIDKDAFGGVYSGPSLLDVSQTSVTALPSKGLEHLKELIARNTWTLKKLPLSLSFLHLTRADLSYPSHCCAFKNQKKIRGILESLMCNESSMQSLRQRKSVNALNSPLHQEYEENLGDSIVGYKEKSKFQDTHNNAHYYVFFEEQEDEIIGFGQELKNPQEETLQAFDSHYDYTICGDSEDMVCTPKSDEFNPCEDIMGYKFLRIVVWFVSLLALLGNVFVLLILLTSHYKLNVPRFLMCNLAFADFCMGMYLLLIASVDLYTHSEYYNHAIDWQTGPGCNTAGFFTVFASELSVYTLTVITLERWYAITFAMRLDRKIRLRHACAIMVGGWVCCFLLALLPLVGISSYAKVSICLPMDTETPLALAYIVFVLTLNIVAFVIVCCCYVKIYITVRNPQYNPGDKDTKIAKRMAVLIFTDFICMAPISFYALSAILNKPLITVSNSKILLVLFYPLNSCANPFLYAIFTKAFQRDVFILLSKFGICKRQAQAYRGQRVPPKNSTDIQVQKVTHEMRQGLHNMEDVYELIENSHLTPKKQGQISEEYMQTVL
Luciferin 4-monooxygenase (Photinus pyralis), sequence (P08659 whole entry, looked up): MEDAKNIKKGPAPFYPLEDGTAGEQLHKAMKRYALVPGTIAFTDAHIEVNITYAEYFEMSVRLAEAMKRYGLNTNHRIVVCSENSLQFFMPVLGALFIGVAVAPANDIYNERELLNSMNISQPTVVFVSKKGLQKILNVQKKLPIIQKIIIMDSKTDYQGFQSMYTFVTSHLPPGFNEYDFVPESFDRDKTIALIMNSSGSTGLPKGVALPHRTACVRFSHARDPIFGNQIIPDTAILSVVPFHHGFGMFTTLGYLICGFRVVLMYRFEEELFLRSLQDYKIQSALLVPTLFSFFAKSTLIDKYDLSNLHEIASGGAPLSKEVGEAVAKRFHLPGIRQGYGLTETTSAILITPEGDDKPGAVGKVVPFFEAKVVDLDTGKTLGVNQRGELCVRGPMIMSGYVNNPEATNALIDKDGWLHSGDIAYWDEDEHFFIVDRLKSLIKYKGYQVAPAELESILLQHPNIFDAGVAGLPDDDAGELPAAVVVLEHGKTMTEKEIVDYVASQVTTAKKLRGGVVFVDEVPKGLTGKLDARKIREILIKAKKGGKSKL

CCO[Si](CCC#N)(OCC)OCC
not listed: [14] | [15] | [16] | [17] | [18] | [19]
inactive: all other assays above

Clc1ccccn1
not listed: [15] | [16] | [17] | [18] | [19]
inactive: all other assays above

CC1(C)CC(N)CC(C)(CN)C1 (centres undefined)
not listed: [15] | [16] | [17] | [18] | [19]
inactive: all other assays above

CC(=O)CCC=C(C)C
not listed: [18] | [19]
inactive: all other assays above

CN/C(=C\[N+](=O)[O-])NCCSCc1csc(CN(C)C)n1
not listed: [2] | [8] | [15] | [16] | [17]
inactive: all other assays above

N[C@H](Cc1c[nH]c2ccccc12)C(=O)O
not listed: [15] | [16] | [17] | [18] | [19]
inactive: all other assays above

O=C1CCCC1
not listed: [14] | [18] | [19]
inactive: all other assays above

CC(=O)CC(C)(C)O
not listed: [18] | [19]
inactive: all other assays above
